Assay outcomes (PubChem BioAssay)
TTR transcr act – TTR transcription activators in neuroblastoma reporter cells, primary screen, cell-based, luminescence, SH-SY5Y, TTR promoter Gaussia luciferase; 100% = recombinant luciferase protein wells; activation, % at 16.7 µM; 92,000 compounds, 1.3% hits; AID 1117267, 2014;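 active means activation above the mean of all tested compounds plus 3 SD, cut at about 9.5% in these data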;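 further: cells exposed to compounds for one day before reading; 0% = median of all test compound wells on the plate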
TTR inh HuH7 – TTR promoter reporter inhibitors in hepatoma cells, counter-screen for TTR transcription activator project, cell-based, luminescence, HuH7 hepatoma; AID 1117279, 2014; shares compounds with TTR transcr act; 1,100 compounds, 4% hits; inhibition, % at 16.7 µM; HuH7 TTR promoter-Gaussia luciferase reporter;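 active means average inhibition above the solvent-only control wells' mean plus 3 SD, cut at about 15% in these data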;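 further: 0% = cells with DMSO only and 100% = cells with inhibitor control FD; inhibitors lower well luminescence so higher value means more inhibition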
TTR act confirm – TTR transcription activators, retest, confirmation, cell-based, luminescence, SH-SY5Y, triplicate. activation, % at 16.7 µM. SHSY5Y TTR promoter Gaussia luciferase; 100% = purified Lucia enzyme wells, no cells. AID 1117280, 2014. 1,100 tested, under 10 active. shares compounds with TTR transcr act;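 active means mean activation above a set limit taken from the earlier primary screen, cut at about 11% in these data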;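 further: 0% = DMSO-treated cells and 100% = recombinant Lucia luciferase without cells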
* = called active by the depositor. The entries come from a sample that favours hits as a whole.

SMILES	TTR transcr act	others
C[N+]1=C(N)NC2=C3CCCCC3ONC2C1 (stereo not given)	-1
CN1C(=O)C(Cc2ccsc2)C(=O)N(C)C1=O	12*	TTR inh HuH7=-8;TTR act confirm=0
Cc1cccc(-n2c(O)c(/C=N/NC(=O)c3ccncc3)c(=O)[nH]c2=O)c1	2
Cn1c(O)c(/C=C2\C=Nc3ccccc32)c(=O)n(C)c1=O	0
C=CCn1c(O)c(C(CC)=NCc2ccc3c(c2)OCO3)c(=O)[nH]c1=O	-1
COc1ccc(Cn2c(N)c(C(=O)NCc3ccco3)c3nc4ccccc4nc32)cc1OC	3
COP(=O)(OC)C(C)NC(=O)OCc1ccccc1 (stereo not given)	6
C=CCOC(=O)C1=C(C)OC(N)=C(C#N)C12C(=O)N(CN1CCOCC1)c1ccccc12 (stereo not given)	11*	TTR inh HuH7=-11;TTR act confirm=1
Cc1ccc(-n2c(O)c(/C=N/NC(=O)c3ccncc3)c(=O)[nH]c2=O)cc1	-2
C/C(=N\Nc1ccccc1)c1c(O)n(C)c(=O)n(C)c1=O	0
CO[C@H]([C@H](C)/C=C/N(C)C=O)[C@@H](C)C(=O)CC[C@H](C)[C@H](O)[C@H](C)[C@H]1OC(=O)/C=C/C(C)=C/[C@H](O)[C@H](OC)C[C@@H]2C=CC[C@@H](C[C@H](OC)[C@@H](CO)[C@@H](OC)C[C@@H](OC)[C@@H]1C)O2	7
COc1ccc2c(c1)C1(C(=O)O)CC=CCC1(C(=O)O)C2 (stereo not given)	0
C/C(=N\N1CCCCCC1)c1c(O)n(-c2ccccc2C)c(=O)[nH]c1=O	4
Cc1ccc(-n2c(O)c(/C=N/N3CCOCC3)c(=O)[nH]c2=S)cc1	10*	TTR inh HuH7=10;TTR act confirm=0
CN1C(=O)C(C2CCCCC2)C(=O)N(C)C1=O	0
Cc1ccccc1NC(=O)N1Cc2ccccc2-n2nncc2C1	0
O=C(Cc1ccccc1)N1CCN(CCCc2ccccc2)CC1	0
O=C(Cc1ccc(Br)cc1)N1CCN(Cc2ccccc2)CC1	11*
CCC(=NCc1ccco1)c1c(O)n(-c2ccccc2C)c(=O)[nH]c1=O	-1
CCC1(C(=O)c2ccccc2)C2c3ccccc3OC(=O)C21C(C)=O (stereo not given)	1
CCN1CCN(S(=O)(=O)c2ccc(Cl)c(C(=O)Nc3ccc(C(=O)N(CC)CC)cc3)c2)CC1	-1
CNC1(c2ccccc2Cl)CCCCC1=O (stereo not given)	16*	TTR inh HuH7=-3;TTR act confirm=-1
c1ccc2nc(OCCN3CC3)ccc2c1	1
CCOC(=O)C1=C(N)Oc2c(c(=O)oc3ccccc23)C12C(=O)N(C)c1ccccc12 (stereo not given)	2
C=CCn1c(O)c(C(CC)=Nc2cccc(C(F)(F)F)c2)c(=O)[nH]c1=O	0
SMILES	TTR transcr act	others
O=C(/C=C/c1ccc2c(c1)OCO2)c1c(O)n(CCC2=CCCCC2)c(=O)[nH]c1=O	1
COc1ccc(C(=O)Nc2cccc(S(=O)(=O)NCc3ccco3)c2)cc1	11*	TTR inh HuH7=-3;TTR act confirm=-1
COc1ccccc1-n1c(O)c(/C=N/NC(=S)Nc2ccccc2)c(=O)[nH]c1=S	14*	TTR inh HuH7=-12;TTR act confirm=0
CCCC(=O)Nc1ccc(N2CCN(CC)CC2)c(Cl)c1	0
COc1ccc(-n2nnnc2C(c2ccccc2OC(F)(F)F)N2CCC3(CC2)C(=O)NCN3c2ccccc2)cc1 (stereo not given)	-2
S=P(c1ccccc1)(c1ccccc1)c1cnc2ccccn12	0
Cc1nn(C)c(C)c1P(=S)(c1c(C)nn(C)c1C)N(C)C	9.9*	TTR inh HuH7=-4;TTR act confirm=-1
CC(=O)C1CCC2C3CCC4CC(O)CCC4(C)C3C(O)CC12C (stereo not given)	-1
COC(=O)C1=C(c2ccc(OC)c(OC)c2)C[C@@H]2CC[C@H]1N2C(=O)NCc1cccc2ccccc12	-3
COC(=O)C1=C(c2ccc(OC(F)(F)F)cc2)C[C@@H]2CC[C@H]1N2C(=O)NCc1ccco1	4
CCCNC(=O)N1[C@H]2CC[C@@H]1C(C(=O)OC)=C(c1cccc(C#N)c1)C2	1
C=CCn1c(O)c(C(C)=NCCCn2ccnc2)c(=O)[nH]c1=O	-1
C=C(C=O)CC1CC(O)[C@]2(C)OC3CC4OC5C[C@]6(C)O[C@]7(C)CCC8OC9C[C@]%10(C)OC%11C(C)=CC(=O)OC%11CC%10OC9C[C@@H](C)C8OC7CC6O[C@]5(C)C/C=C\C4OC3CC2O1 (stereo not given in full)	-5
CCOC(=O)N1CCC(NC(=O)CCc2nc(C3=CCN(C)CC3)no2)CC1	10*	TTR inh HuH7=2;TTR act confirm=0
CCOC(=O)[C@]12Cc3c(cc(OC)c(OC)c3OC)[C@H]1N(C1CCCCC1)C(=O)c1ccccc12	-6
CCCn1ncc(CN2CCCC(C(=O)c3cccc(OC)c3)C2)c1C (stereo not given)	-1
COP(=O)(C(=O)Nc1ccccc1)C(CC(C)C)NC(=O)OCc1ccccc1 (stereo not given)	2
Cc1ccc2c(c1)N(C(=O)CCC(=O)N1CCC3(CC1)OCCO3)CCO2	0
